# In PubChem BioAssay (NCATS):
# Where “and” joins values, the source holds several entries; their conditions need not be identical. Identical values can stand only once. Inconclusive results are not listed. A number with no mark means an inactive call. Calls of active or inactive are those of the source. Calls come from the whole dose curve; as a rule, active = well fitted cell-killing curve with a large enough effect; inconclusive = small, poorly fitted or top-dose-only effect; inactive = flat fitted curve, though single readings scatter.
# Assay: Cellular viability qHTS for adrenocortical cancer (ACC) cell line SW-13 (AID 1963989); note: nearly all actives have a fitted effect of over 65% in size;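 for activity (max response): cells grown in serum-free medium with ITS supplement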
# Conditions: SW-13 ACC cells viability, CellTiter-Glo, 48 h; activity (max response): stronger effect = lower value
# From the text: PI: Naris Nilubol, MD Surgical Oncology Program, National Cancer Institute (NCI) National Institute of Health (NIH), Bethesda, Maryland Adrenocortical cancer (ACC) is a rare malignancy with poor survival outcomes and few treatment options. Currently, mitotane is the only FDA-approved therapy for ACC. Although adjuvant radiation therapy is rarely utilized, it has the potential to improve survival in select cases. Through a quantitative high-throughput drug screen (qHTS), we identified auranofin (AF), a thioredoxin reductase (TXNRD) inhibitor, as a promising candidate drug. This study aims to evaluate whether AF can enhance the efficacy of radiation therapy in the treatment of ACC. Two human ACC cell lines, SW-13 and NCI-H295R, were screened using the National Center for Advancing Translational Sciences (NCATS) Pharmaceutical Collection (NPC) and the Mechanism Interrogation PlatE (MIPE) library (~4,991 compounds). CellTiter-Glo (Cat # G7570, Promega, Madison, WI) was utilized to measure cell viability. Described herein are the results of the corresponding viability assay.
# PROTOCOL TABLE (as described by Inglese J, Shamu CE and Guy RK. 2007) SEQUENCE No. (e.g., 1, 2, 3, etc.); […] (e.g., Cells, Incubation, Reagent, etc.); VALUE; DESCRIPTION. 1; Cells; 5 uL; white, solid-bottom, 1536-well tissue-culture treated plates. 2; Time; overnight culture at 37C with 5% CO2. 3; Compounds and control; 23 nL; Kalypsis pin tool (Wako USA) equipped with a 1536-well pin head to transfer to the assay plates. 4; Time; 48 hours; 37C with 5% CO2. 5; Reagent; 4 uL; CellTiter-Glo luminescent substrate mix. 6; Time; 20 min at room temperature. 7; Detection; Luminescence; ViewLux plate reader NOTES (numbers refer to Sequence numbers above) 1. SW13 cells were harvested from a T175 flask and resuspended in ITS-supplemented DMEM serum-free medium at a concentration of 300 000 cells/mL. Then 5 uL of resuspended cells were dispensed into each well of white, solid-bottom, 1536-well tissue-culture-treated plates using a multidrop combi dispenser. The plates were covered with stainless steel gasket lids. 2-3. The plates were cultured overnight at 37C with 5% CO2. Twenty-three nL of compounds (eight selected concentrations from the NPC / MIPE) or positive control (10 mM stock of bortezomib) in DMSO was transferred to each well of the assay plate using a pin tool (Kalypsys, San Diego, CA, USA). The final concentration of the compounds in the 5 uL assay volume ranged from 0.5 nM to 46 uM. 4-6. After 48 hours of incubation at 37C and 5% CO2, 4 uL of CellTilter-Glo luminescent substrate mix (Promega, Madison, WI, USA) was added to each well. Then the plates were incubated for 20 minutes at room temperature. 7. After incubation, luminescence was measured using a ViewLux plate reader (PerkinElmer, Waltham, MA, USA) with a clear filter was used to measure the number of metabolically competent cells. To determine compound activity in the qHTS assay, the titration-response data for each sample was plotted and modeled by a four-parameter logistic fit yielding IC50 and efficacy (maximal response) values. […] REFERENCES: Inglese J, Shamu CE and Guy RK, Reporting data from high throughput screening of small molecule libraries, Nature Chemical Biology, 2007, 3(8): 438-441. doi.org/10.1038/nchembio0807-438.
# % is set by controls: 0 for no effect and ±100 for the full control effect.
SMILES,activity (max response),Potency
CN1CCN(c2c(F)cc3c(=O)c(C(=O)O)cn(CCF)c3c2F)CC1,-1.49%,–
CC1(C)CCC(c2ccc(Cl)cc2)=C(CN2CCN(c3ccc(C(=O)NS(=O)(=O)c4ccc(N[C@H](CCN5CCOCC5)CSc5ccccc5)c(S(=O)(=O)C(F)(F)F)c4)cc3)CC2)C1,11.1%,–
CC(C)(C)C(O)/C=C/c1ccc2c(c1)OCO2 (stereo not given),-8.69%,–
COc1ccc2[nH]c(C(=O)N3CCC(CC(C)(C)O)CC3)cc2c1,-4.14%,–
NS(=O)(=O)c1cc2c(cc1Cl)NC(CC1CCCC1)NS2(=O)=O (stereo not given),10.5%,–
CCOC(=O)COc1ccc2c(C)c(CCN(CC)CC)c(=O)oc2c1Cl,0.298%,–
Cc1ccccc1C(=O)c1ccc(Nc2ccc(Br)cc2N)cc1Cl,–,31.6 µM (active)
NS(=O)(=O)c1ccc(N2CCCCS2(=O)=O)cc1,16.4%,–
C[C@@H](O)[C@@H]1NC(=O)[C@H](CCCCN)NC(=O)[C@@H](Cc2c[nH]c3ccccc23)NC(=O)[C@H](Cc2ccccc2)NC(=O)[C@@H](NC(=O)[C@H](N)Cc2ccccc2)CSSC[C@@H](C(=O)N[C@H](CO)[C@@H](C)O)NC1=O,-1.31%,–
N=C1CCCN1Cc1[nH]c(=O)[nH]c(=O)c1Cl,-17.6%,–
O=C1OC2(CCC(C(=O)Nc3ccn(-c4ccccc4F)n3)CC2)c2cnccc21 (stereo not given),-3.21%,–
NCC1CCN(c2nccc(-c3ccc4ccccc4c3)n2)CC1,–,22.4 µM (active)
Cl/C(=C\n1cncn1)c1ccc(Cl)cc1Cl,2.66%,–
COc1ccc(C2C(=O)c3ccccc3C2=O)cc1,8.16%,–
CCCN(CCC)S(=O)(=O)c1ccc(C(=O)O)cc1,9.34%,–
C[C@@]1(c2cc(-c3cncnc3)c(F)cc2F)CCSC(N)=N1,-2.1%,–
CC1=C(CC(=O)O)c2cc(F)ccc2C1=Cc1ccc(S(C)=O)cc1 (stereo not given),10.2%,–
C#CCN[C@@H]1CCc2ccccc21,3.89% and -12.7%,–
O=C(O)c1cc(=O)[nH]c(=O)[nH]1,-4.98%,–
CCn1c(=O)c(-c2ccc(Cl)cc2Cl)cc2cnc(Nc3ccc(N4CCNCC4)c(F)c3)nc21,-23.5%,–

SMILES,activity (max response),Potency
O=S(=O)(c1cccc2cnccc12)N1CCCNCC1,2.02% and -0.384%,–
CN(Cc1ccc(/C=C/C(=O)NO)cc1)CC12CC3CC(CC(C3)C1)C2,–,2.24 µM (active)
CCOC(=O)c1c(C)n(C)c2ccc(O)cc12,5.26% and -18.4%,–
CC(C)c1cc(C(=O)N2Cc3ccc(CN4CCN(C)CC4)cc3C2)c(O)cc1O,–,0.398 µM (active)
COc1ccc(C[C@@H](C)[C@@H](C)Cc2ccc(OC)c(OC)c2)cc1OC,-32.2%,–
COC(C)(C)CCn1nc(Nc2c(C)cccc2C)c2cnc(Nc3ccc(OCCN4CCCC4)c(F)c3)nc21,–,2.82 µM (active)
CC(N)C(=O)OC(C)(C)Cc1ccc(Cl)cc1 (stereo not given),12.9%,–
COC1=C(OC)C(=O)C(C/C=C(\C)CC/C=C(\C)CC/C=C(\C)CC/C=C(/C)CC/C=C(\C)CC/C=C(\C)CC/C=C(\C)CC/C=C(\C)CC/C=C(\C)CCC=C(C)C)=C(C)C1=O,3.03%,–
CC[C@@H](C)[C@H](NC(=O)[C@H](CC1CCCCC1)NC(=O)c1ccno1)C(=O)N1CCC2(CCc3ccccc32)CC1,-1.23%,–
Cc1c[nH]c2ccccc12,13.2%,–
O=C(O)P(=O)(O)O,10.2%,–
C[C@]12CCC3=C4CCC(=O)C=C4CC[C@H]3[C@@H]1CC[C@@]2(O)CC#N,0.0754%,–
NC(=O)c1cccc(-c2cccc(OC(=O)NC3CCCCC3)c2)c1,-29.9%,–
CC(COc1ccccc1)N(CCCl)Cc1ccccc1 (stereo not given),-3.42%,–
Cc1cccc(C)c1NC(=O)c1cc(S(N)(=O)=O)c(Cl)cc1O,10.1%,–
CC(C)(F)C[C@H](N[C@@H](c1ccc(-c2ccc(S(C)(=O)=O)cc2)cc1)C(F)(F)F)C(=O)NC1(C#N)CC1,-2.64%,–
CCOC(=O)c1ccc(OCCN2C[C@H](O)[C@@H](O)[C@H](O)[C@H]2CO)cc1,-1.86%,–
OC[C@H]1O[C@@H](O[C@@H]2[C@@H](CO)O[C@](O)(CO)[C@H]2O)[C@H](O)[C@@H](O)[C@H]1O,1.01% and 4.87%,–
CCOc1ccc(NS(=O)(=O)c2ccc(N)cc2)nn1,7.51%,–
CCOc1cc(N)c(Cl)cc1C(=O)NCC1CN(Cc2ccc(F)cc2)CCO1 (stereo not given),-20% and -11.9%,–
